Reference: PubChem BioAssay AID1578 (Sanford-Burnham Center for Chemical Genomics, 2009)
Hit rate of the full screen: of about 290,000 compounds, about 3,000 (1%) were called active. Cut-off read from the data, not from the text of the source: active = inhibition mostly above about 36% (no sharp cut-off); inactive = mostly below about 34%. What follows is part of a selection rich in actives, with near analogues and random picks from the rest.

test: inhibition of NOD1-driven NF-kB reporter – cell-based, luminescence, uHTS, primary screen (AID 1578); details: NOD1-driven NF-kB luciferase reporter cells, at 4 µM, active compounds read high;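 note: HEK-293T reporter cells stimulated with the NOD1 agonist gamma-tri-DAP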

| Compound | inhibition |
| --- | --- |
| c1ccc(OCc2nc3ccccc3s2)cc1 | -39.1% (inactive) |
| O=C(Nc1ccc(Oc2cccnc2)cc1)C1CCN(Cc2ccc(F)cc2)CC1 | -7.5% (inactive) |
| CCS(=O)(=O)N1CCN(c2ncnc3sc(C)c(C)c23)CC1 | -20% (inactive) |
| CCOC(=O)Cc1csc(SC(C)C(=O)NCC(=O)Nc2ccc(F)c(F)c2F)n1 (stereo not drawn) | -36.3% (inactive) |
| O=C(/C=C/c1ccc(OC(F)F)cc1)Nc1cccc(S(=O)(=O)N2CCOCC2)c1 | -23.1% (inactive) |
| CCn1c(=O)c([N+](=O)[O-])c(N2CCSCC2)c2ccccc21 | 8.8% (inactive) |
| c1ccc(CN=C2NN=C(c3cc4ccccc4o3)CS2)cc1 | -43% (inactive) |
| COc1cc(OC)cc(C(=O)OC/C(O)=C(\C#N)c2nc3ccccc3[nH]2)c1 | -0.4% (inactive) |
| Cc1ccc(C(C#N)c2ccc3c(C(F)(F)F)cc(C(F)(F)F)nc3n2)cc1 (stereo not drawn) | 30% (inactive) |
| Cc1ccc(NC(=O)CSc2nnc(/N=C/N(C)C)s2)cc1 | -37.6% (inactive) |
| COc1ccc(C(=O)C(CN2CCCC2)c2ccccc2)cc1 (stereo not drawn) | 78.7% (active) |
| Cc1ccc(S(=O)(=O)N2CCN(c3ccc([N+](=O)[O-])cn3)CC2)cc1 | -9.1% (inactive) |
| CC1(C)CC(=O)C=C(NC2=CC3OC(c4ccccc4)OCC3OC2=O)C1 (stereo not drawn) | 61.7% (active) |
| O=C(Nc1cccnc1)c1ccc(COc2ccccc2Br)cc1 | -8.4% (inactive) |
| Cc1ccccc1NC(=O)COC(=O)C1(C)CC1(Cl)Cl (stereo not drawn) | -11.4% (inactive) |
| COc1ccc(CCNC(=O)CSc2nc3ccccc3o2)cc1 | -19.1% (inactive) |
| O=C(Nc1ccc(F)cc1)N(Cc1cccs1)Cc1cc2cc3c(cc2[nH]c1=O)OCO3 | -9.6% (inactive) |
| N#CC(c1nc2ccccc2nc1N1CCCCC1)S(=O)(=O)c1ccc(Cl)cc1 (stereo not drawn) | 88.1% (active) |
| Cc1onc(-c2ccccc2)c1C(=O)c1c[nH]c(C(=O)NCCCN2CCOCC2)c1 | -7.9% (inactive) |
| CCCCc1nc2sc3c(SCCN(C)C)ncnc3c2c2c1CCC2 | -4.1% (inactive) |
| CC1=CN2C(=N)/C(=C/c3ccc([N+](=O)[O-])o3)C(=O)N=C2S1 | 78.2% (active) |
| COc1cccc(/C=C(/C#N)c2ccc(Cl)cc2)c1OCc1cccc(C(=O)O)c1 | 14.4% (inactive) |
| COc1ccc(NC(=O)Cc2c(F)c(F)c(F)c(F)c2F)cc1OC | 2.8% (inactive) |
| C=CCn1cc(C(=O)OCC)c(=O)c2cc(F)c(F)cc21 | 2.3% (inactive) |

| Compound | inhibition |
| --- | --- |
| COc1cccc(OCc2cc(C(=O)NCc3ccccn3)no2)c1 | -60.1% (inactive) |
| CCc1ccc(/C=C/c2c[nH]c3ccccc23)[n+](CC)c1 | -7.1% (inactive) |
| O=C(COc1ccc(Cl)cc1)N1CCN(C(=O)c2ccccc2F)CC1 | 27.3% (inactive) |
| COc1cc(CCNC(=O)c2ccccc2NC(=O)C2=C(C)OCCS2)cc(OC)c1OC | 17.9% (inactive) |
| CCc1cccc2c(C(=O)COC(=O)c3c(C)noc3C)c[nH]c12 | 92.9% (active) |
| COc1ccc([N+](=O)[O-])c(S(=O)(=O)c2ccc(Cl)cc2)n1 | 79.2% (active) |
| CCOC(=O)C1=C(SCC)c2cc3c(n2C1=O)CCCC3 | -36.8% (inactive) |
| COc1cc(NC(=O)CN2C(=O)CN(C)C2=O)c(C)cc1[N+](=O)[O-] | -27.7% (inactive) |
| CCN1CCN(CCCNC(=O)C2c3ccccc3C(=O)N(C)C2c2ccc(OC)cc2)CC1 (stereo not drawn) | -21.6% (inactive) |
| CC1CCN(C(=O)C2CCN(S(=O)(=O)c3ccc(-n4cnnn4)cc3)CC2)CC1 | -10.6% (inactive) |
| CC1CCc2c(sc3ncnc(N4CCOCC4)c23)C1 (stereo not drawn) | -28.8% (inactive) |
| CC(C)CC(=O)Nc1ncc([N+](=O)[O-])s1 | 3.6% (inactive) |
| Cn1c(O)c(C=Nc2ccc(Br)cc2)sc1=O | 53.6% (active) |
| O=C(Cn1nnc(-c2ccc3c(c2)OCO3)n1)NCc1ccccc1 | 4.7% (inactive) |
| CCNc1ccc([N+](=O)[O-])cc1 | -1.6% (inactive) |
| CC(=O)Nc1nnc(/C=C/c2cccc([N+](=O)[O-])c2)s1 | 46% (inactive) |
| COc1ccc(C(=O)N2CCC(C(=O)c3c(C)cc(C)cc3C)CC2)cc1 | -8.8% (inactive) |
| C=CCc1ccc(O)c(-c2ccc(O)c(CC=C)c2)c1 | -6.9% (inactive) |
| Cn1ncc(Cl)c1C(=O)N/N=C/c1cccc(OC2CSC2)c1 | -1.4% (inactive) |
| CC(C)Sc1nnc(NC(=O)C2CC2)s1 | 37.9% (active) |
| COCCN1C(=O)C(CC(=O)Nc2ccc(C(C)=O)cc2)SC1=Nc1ccccc1 (stereo not drawn) | 4.5% (inactive) |
| Cc1cccc(Nc2ncnc3ccc(Br)cc23)c1 | 42.4% (inactive) |
| CC1=C/C(=N\NC(=S)Nc2cccnc2)CC(C)(C)C1 | 43.4% (active) |
| CC1(C)Cc2ccccc2-c2nc3n(c(=O)c21)CCS3 | -12.8% (inactive) |

| Compound | inhibition |
| --- | --- |
| COc1cc(NC(=O)CNc2cccc(S(=O)(=O)N3CCCC3)c2)cc(OC)c1 | -2.7% (inactive) |
| CCNc1nc(Oc2ccc(C(=O)OC)cc2)nc(N(C)C)n1 | -15.3% (inactive) |
| O=c1cc(-c2c(F)c(F)c(F)c(F)c2F)oc2c(F)c(F)c(F)c(F)c12 | 98.7% (active) |
| CC(C)NC(=O)CN(Cc1ccc2c(c1)OCO2)C(=O)CCC(=O)Nc1ccccn1 | -22.2% (inactive) |
| COCC(=O)OCn1nnc2ccccc2c1=O | 3.6% (inactive) |
| CN(C(=O)n1cnc2ccccc21)c1ccccc1 | -29.2% (inactive) |
| O=C(CCC(=O)Nc1nnc(C2CCCCC2)s1)NCc1ccc(F)cc1 | -10.8% (inactive) |
| Cc1cccc(Nc2ccc3nonc3c2[N+](=O)[O-])c1C | -9.3% (inactive) |
| COC(=O)CS(=O)(=O)c1cc(Br)cc2c1N(C(C)=O)CC2 | -37.1% (inactive) |
| COc1cc(CN2CCCCCC2)cc(OC)c1OC | -23% (inactive) |
| Oc1ccc(-c2cn3ccccc3n2)cc1 | -2% (inactive) |
| Fc1ccc(/C=N/NC(=S)Nc2ccc(Cl)cc2Cl)cc1 | 8.9% (inactive) |
| CS(=O)(=O)N1CCN(C(=O)COc2ccc3ccccc3c2)CC1 | 6.1% (inactive) |
| CCOC(=O)N1CCN(S(=O)(=O)N2CCCC(C(=O)NCc3ccc(F)cc3)C2)CC1 (stereo not drawn) | 3.3% (inactive) |
| CC(=O)c1cccc(NC(=O)c2cnn3ccccc23)c1 | -1% (inactive) |
| O=C(C1=NN[C@@H]2C(=O)N(c3cccc(C(F)(F)F)c3)C(=O)[C@H]12)c1ccc2ccccc2n1 | 87.5% (active) |
| CCCCn1c(SCC(=O)N2CCC(C)CC2)nc2ccsc2c1=O | -16.2% (inactive) |
| O=C(NCc1ccccc1)C1=C[C@@H](C2CC2)C[C@@H](OCCCCO)O1 | -27.5% (inactive) |
| O=C1C2CC=CCC2C(=O)N1Cc1ccccc1Cl (stereo not drawn) | -2.8% (inactive) |
| Cc1ccsc1/C=N/Nc1cccc(C(=O)O)c1 | 84% (active) |
| COc1ccc(C(CC(=O)O)NC(=O)c2cccs2)cc1 (stereo not drawn) | -11.2% (inactive) |
| Cc1nc2ccccn2c1C(=O)/C=C/c1cccc([N+](=O)[O-])c1 | 101% (active) |
| Cc1ccc(C)c(OCC(=O)Nc2nc3ccc([N+](=O)[O-])cc3s2)c1 | -16.9% (inactive) |
| Cc1ccc(N/N=C2\CS(=O)(=O)N(C)c3ccsc32)cc1 | 58.9% (active) |

| Compound | inhibition |
| --- | --- |
| NNC(=O)c1cccc(COc2ccc3c(c2)CCC3)c1 | 62.3% (inactive) |
| O=C(O)Cc1sc(-c2ccccc2)nc1-c1ccccc1 | -9.7% (inactive) |
| C1=Nc2c(Nc3ccccc3)ncnc2Oc2ccccc21 | -21% (inactive) |
| COc1ccccc1NC(=O)C(=O)N/N=C/c1cccs1 | -36% (inactive) |
| COc1cc(/C=N/NC(=O)c2sc(N)c(C#N)c2C)ccc1O | -14.2% (inactive) |
| COc1ccc2[nH]c3c(c2c1)CC(C)NC3=O (stereo not drawn) | 87% (active) |
| Clc1ccc2c(NCc3ccco3)ncnc2c1 | 16.7% (inactive) |
| CCCCN1C(C)=CC(=C2C(=O)c3ccccc3C2=O)C=C1C | -16.5% (inactive) |
| Oc1ccccc1/C=N/NC(=S)NC1CC2C=CC1C2 (stereo not drawn) | -1.4% (inactive) |
| COC(=O)c1ccc(CSc2cc(C)c3cc(C)cc(C)c3n2)o1 | 48.3% (active) |
| Cc1cc(C)cc(C(=O)NCC(=O)NCc2ccc(S(N)(=O)=O)cc2)c1 | -5.1% (inactive) |
| CCOC(=O)Cn1c(=O)oc2cc(S(=O)(=O)N(C)c3ccc(OC)cc3)ccc21 | 3.5% (inactive) |
| FC(F)(F)c1cc(Oc2ccc(Cl)cc2)ncc1-c1nnc(-c2ccc(Cl)cc2)o1 | -6.5% (inactive) |
| Cc1ccc(SCC(=O)NCCN2C(=O)CSC2=O)c(C)c1 | -23.2% (inactive) |
| CCOc1ccc(NC(=O)c2cccnc2Cl)c([N+](=O)[O-])c1 | -27.8% (inactive) |
| O=C(Cc1ccc(-c2ccccc2)cc1)NNC(=S)NCc1ccco1 | 41.4% (active) |
| Cc1ccc(-c2noc(C3CCCCC3)n2)cc1 | -58.2% (inactive) |
| CC[C@@H]1CC=C[C@H]2[C@H]1C(=O)N(Cc1ccccc1)[C@H]2c1ccc(C(F)(F)F)cc1 | -2.1% (inactive) |
| Cc1ccc(S(=O)(=O)N2CCC(C(=O)NCCCN3CCCC3=O)CC2)cc1C | -29.3% (inactive) |
| COc1ccc(-n2c(C)cc(C3=NNC(=NC4CC4)SC3)c2C)cc1 | -7.5% (inactive) |
| Nc1nc(-c2ccccc2)c(C(=O)Nc2ccccc2)s1 | -28.9% (inactive) |
